Bioassay records deposited in PubChem BioAssay by National Center for Advancing Translational Sciences (NCATS).
L3MBTL1 block: qHTS Assay for the Inhibitors of L3MBTL1; Lethal(3)malignant brain tumor-like protein 1 (Homo sapiens), Q9Y468; AlphaScreen L3MBTL1–H3K9me1 peptide binding; Potency, µM (highest dose often 57.1 µM), usual class: inhibitors; 230,000 compounds, 0.66% hits; AID 485360, 2010; further: nearly all actives have a fitted effect of over 60% in size
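L3MBTL1 50 nM + b-AHA-H3(1-15)K9me1 75 nM, 30 min RT; compound added, 30 min RT; streptavidin donor/Ni-chelate acceptor beads 10 ug/mL each final, 30 min RT dark; AlphaScreen read.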
JMJD2A Tudor: qHTS Assay for Inhibitors of JMJD2A-Tudor Domain. 390,000 compounds, 4.4% hits. AlphaScreen JMJD2A-Tudor / H3K4me3 peptide binding. Potency, µM (titrated, usually from 114 µM), actives largely listed as inhibitors; further: nearly all actives have a fitted effect of over 50% in size
BAZ2B block: qHTS Assay for Inhibitors of BAZ2B. Bromodomain adjacent to zinc finger domain protein 2B (Homo sapiens), Q9UIF8. AlphaScreen BAZ2B-H3K14Ac peptide displacement. Potency, µM (doses to about 114 µM), actives largely listed as inhibitors. 360,000 compounds, 4.4% hits. AID 504333, 2011; further: nearly all actives have a fitted effect of over 60% in size
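In this displacement format the biotinylated H3(5-23) peptide acetylated at Lys14 serves as ligand at 50 nM, with BAZ2B at 50 nM in PBS pH 7.4 containing 0.01% Tween-20. Donor and acceptor beads are 10 ug/mL final.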
HP1b chromo inh: HTS for Inhibitors of HP1-beta Chromodomain Interactions with Methylated Histone Tails; Chromobox protein homolog 1 (Homo sapiens), P83916; Potency, µM (top dose mostly 114 µM), hits mostly inhibitors; 390,000 compounds, 0.56% hits; AID 540317, 2011; AlphaScreen HP1-beta / biotin-H3K9me3 peptide binding; further: nearly all actives have a fitted effect of over 70% in size
Target sequence (P83916 whole entry, looked up): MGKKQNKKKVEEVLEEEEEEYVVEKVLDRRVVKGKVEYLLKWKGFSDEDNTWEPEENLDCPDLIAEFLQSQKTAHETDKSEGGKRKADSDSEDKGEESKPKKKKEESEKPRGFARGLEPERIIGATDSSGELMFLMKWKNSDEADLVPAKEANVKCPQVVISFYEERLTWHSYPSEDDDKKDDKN
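AlphaScreen: HP1-beta (50 nM) preformed 30 min with biotin-H3(1-18)K9me3 peptide (50 nM) in PBS pH 7.4, 0.01% Tween-20. Compound added for 30 min at RT, then streptavidin donor/nickel chelate acceptor beads (10 ug/mL) for 30 min.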
G9a inh: qHTS Assay for Inhibitors of Histone Lysine Methyltransferase G9a; G9a H3K9 monomethylation, AlphaScreen, 2 h; 350,000 compounds, 8.8% hits; AID 504332, 2011; Histone-lysine N-methyltransferase EHMT2 (Homo sapiens), Q96KQ7; Potency, µM (top dose mostly 102 µM), actives largely listed as inhibitors; further: nearly all actives have a fitted effect of over 75% in size
Target sequence (Q96KQ7 913-1193 limits assumed): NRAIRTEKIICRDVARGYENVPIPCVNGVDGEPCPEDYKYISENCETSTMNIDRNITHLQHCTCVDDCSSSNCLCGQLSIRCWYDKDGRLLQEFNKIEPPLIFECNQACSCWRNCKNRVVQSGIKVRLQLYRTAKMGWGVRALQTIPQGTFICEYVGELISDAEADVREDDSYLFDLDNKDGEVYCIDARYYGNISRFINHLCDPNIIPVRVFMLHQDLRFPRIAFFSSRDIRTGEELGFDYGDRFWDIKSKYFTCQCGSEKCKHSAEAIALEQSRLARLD
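Quantitative HTS format: methyltransferase activity on a biotin-tagged H3K9 peptide is measured by AlphaScreen, using a rabbit anti-monomethyl-H3K9 antibody with streptavidin donor and anti-IgG acceptor beads. Final levels are 20 nM enzyme, 500 nM peptide, 20 uM SAM; 2 h RT.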
PI5P4Ka inh: qHTS for Inhibitors of phosphatidylinositol 5-phosphate 4-kinase (PI5P4K) | Phosphatidylinositol 5-phosphate 4-kinase type-2 alpha (Homo sapiens), P48426 | 330,000 compounds, 1.2% hits | PI5P4Kalpha enzyme, ADP-Glo luminescence, 60 min; active compounds read low | max response, %; active means max response of -50% or lower; inconclusive means between -30% and -50%; inactive means -30% or higher; further: value at the top dose of about 77 µM
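Reactions run in 0.038 M HEPES pH 7.4, 0.28 mM EGTA, 0.1% CHAPS and 5% DMSO, with PI5P4Kalpha, substrate, compound and 5 microM ATP final, one hour at room temperature. Readout is ADP-Glo luminescence.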
Hits are given with their value; ! = not active in a repeat; [ ] = dose if it differs, or a comment. Most compounds without a hit are left out; they make up all but 11% or so of the library. Unless noted, the call rests on the fitted dose curve; in most records, active means well fitted inhibition curve with a large enough effect; inconclusive means small, poorly fitted or top-dose-only effect; inactive means no such curve, though single readings can be large or run the other way.

How did O=C(/C=C/c1ccccc1)c1ccc(NC2=NCCCS2)cc1 do in these assays?
L3MBTL1 block: inactive; JMJD2A Tudor: inconclusive; BAZ2B block: inconclusive; HP1b chromo inh: inactive; G9a inh: inconclusive; PI5P4Ka inh: inactive

What do the screens show for `CCNC(=O)/C=C1\NC(C)(C)Cc2c1ccc1ccccc21`?
JMJD2A Tudor: inactive; BAZ2B block: inactive; HP1b chromo inh: inactive; G9a inh: 11µM

How did CCOC(=O)C1=NNC(C(=O)c2ccc(OC)cc2)C1c1ccccc1 (stereo not drawn) do in these assays?
JMJD2A Tudor: inactive; BAZ2B block: inactive; HP1b chromo inh: inactive; G9a inh: 56.2µM; PI5P4Ka inh: inactive

What do the screens show for `C(=N\n1c2ccccc2c2ccccc21)/c1ccccc1`?
L3MBTL1 block: inactive; JMJD2A Tudor: inactive; BAZ2B block: inactive; HP1b chromo inh: inactive; G9a inh: inactive; PI5P4Ka inh: inactive

What do the screens show for `CCOC(=O)C1CCN(CCCSc2ccc(Cl)cc2)CC1`?
L3MBTL1 block: inactive; JMJD2A Tudor: inactive; BAZ2B block: inactive; HP1b chromo inh: inactive; PI5P4Ka inh: inactive

What do the screens show for `COc1ccc(N2CCN(C(=O)c3ccc(NS(=O)(=O)c4ccc(F)c(F)c4)cc3)CC2)cc1`?
L3MBTL1 block: inactive; JMJD2A Tudor: 89.1µM; BAZ2B block: 50.1µM; HP1b chromo inh: inactive; G9a inh: 56.2µM; PI5P4Ka inh: inactive

Results for CC(=O)N1CCC2(CC1)CN(c1ccccn1)C2 ?
G9a inh: inactive[12.7 µM]

What do the screens show for `Cc1ccccc1N=CC1=C(O)c2ccccc2C1=O`?
L3MBTL1 block: inactive; JMJD2A Tudor: inactive; BAZ2B block: inactive; HP1b chromo inh: inactive; G9a inh: 44.7µM; PI5P4Ka inh: inactive

How did COc1cc2nc(NC(=O)c3ccc(F)cc3Cl)sc(=O)c2cc1OC do in these assays?
JMJD2A Tudor: inactive; BAZ2B block: inactive; HP1b chromo inh: inactive; G9a inh: 35.5µM; PI5P4Ka inh: inactive

What do the screens show for `COc1ccc(NC(=O)c2cnc(SCC(=O)Nc3nc4ccc(C)cc4s3)n(C)c2=O)cc1`?
JMJD2A Tudor: inactive; BAZ2B block: inactive; HP1b chromo inh: inactive; G9a inh: inactive

What do the screens show for `CCN(C(=O)c1c(C)cc(=O)oc1C)c1ccc2c(c1)OCO2`?
L3MBTL1 block: inactive; JMJD2A Tudor: inactive; BAZ2B block: inactive; HP1b chromo inh: inactive; G9a inh: inactive; PI5P4Ka inh: inactive

How did Cc1ccc(Cl)cc1N1CCN(CC(O)COC(C)C)CC1 (stereo not drawn) do in these assays?
JMJD2A Tudor: inactive; BAZ2B block: inactive; HP1b chromo inh: inactive; PI5P4Ka inh: inactive

What do the screens show for `C/C=C\C=C/C(=O)Nc1cccc(C2=NOC3(C2)C[C@H](C(N)=O)N(C(=O)CC)C3)c1` (stereo partly drawn)?
JMJD2A Tudor: inconclusive; BAZ2B block: inactive; HP1b chromo inh: inactive; G9a inh: inconclusive; PI5P4Ka inh: inactive

How did Cc1ccc(S(=O)(=O)N2CCN(C(=O)COC(=O)CNC(=O)c3ccc(Cl)cc3Cl)CC2)c(C)c1 do in these assays?
JMJD2A Tudor: 25.1µM; HP1b chromo inh: inactive; PI5P4Ka inh: inactive

What do the screens show for `Cc1cc(C)c(C#N)c(=N)o1`?
L3MBTL1 block: inactive; JMJD2A Tudor: 79.4µM; HP1b chromo inh: inactive; G9a inh: 1.78µM; PI5P4Ka inh: inconclusive

Results for Cn1nccc1C(=O)NC(=S)Nc1cc(Cl)cc(Cl)c1 ?
JMJD2A Tudor: 22µM; BAZ2B block: inactive; HP1b chromo inh: inactive; G9a inh: inconclusive; PI5P4Ka inh: inactive

What do the screens show for `O=S(=O)(c1cccc(-c2n[nH]c(=S)n2Cc2ccccc2)c1)N1CCOCC1`?
L3MBTL1 block: inactive; JMJD2A Tudor: 20µM; BAZ2B block: inactive; HP1b chromo inh: inactive; PI5P4Ka inh: inactive

Results for COc1ccc(N(C)C(=O)c2cc(S(=O)(=O)N3CCc4ccccc43)cn2C)c(OC)c1 ?
JMJD2A Tudor: inactive; BAZ2B block: inconclusive; HP1b chromo inh: inactive; G9a inh: inactive

What do the screens show for `CCS(=O)(=O)N1Cc2ccccc2CC1C(=O)N1CCN(c2ccccc2)CC1` (stereo not drawn)?
L3MBTL1 block: inconclusive; JMJD2A Tudor: 25µM; BAZ2B block: 50µM; HP1b chromo inh: inconclusive; G9a inh: inactive[2.33 µM]; PI5P4Ka inh: inconclusive

How did Cc1ccc(N(C)S(=O)(=O)c2cccc(C(=O)Nc3ccc(N4CCOCC4)cc3)c2)cc1 do in these assays?
L3MBTL1 block: inactive; JMJD2A Tudor: inconclusive; BAZ2B block: inconclusive; HP1b chromo inh: inactive; G9a inh: inconclusive; PI5P4Ka inh: inactive

Results for Cc1noc(C)c1C(=O)N1CCC[C@@]2(CCN(c3ncccn3)C2)C1 ?
G9a inh: inactive[12.7 µM]

How did Cc1ccc(-n2cccc2/C=C2/C(=N)N3C(=NC2=O)SN=C3S(C)(=O)=O)cc1 do in these assays?
L3MBTL1 block: inconclusive; JMJD2A Tudor: 16µM; BAZ2B block: 45µM; HP1b chromo inh: inactive; G9a inh: 40µM; PI5P4Ka inh: -67

Results for COc1ccccc1CNc1nc2nc(C)c(Cl)c(=O)n2[nH]1 ?
L3MBTL1 block: inactive; JMJD2A Tudor: inactive; BAZ2B block: inactive; HP1b chromo inh: inactive; G9a inh: 12.6µM; PI5P4Ka inh: inactive

What do the screens show for `COc1cc(OC)c(CN2CCc3c([nH]c4ccccc34)C2)cc1Br`?
L3MBTL1 block: inactive; JMJD2A Tudor: inconclusive; BAZ2B block: inconclusive; HP1b chromo inh: inactive; G9a inh: inconclusive; PI5P4Ka inh: inactive

Results for COc1cc(CCc2ccccc2)c(C(=O)O)c(O)c1C/C=C(/C)CCC=C(C)C ?
L3MBTL1 block: inactive; JMJD2A Tudor: 79µM; HP1b chromo inh: inactive; PI5P4Ka inh: inactive

Results for Cc1nnc(SCc2ccccc2Cl)c2cc3occc3n12 ?
JMJD2A Tudor: inconclusive; BAZ2B block: 28.2µM; HP1b chromo inh: inactive; G9a inh: 12.6µM

What do the screens show for `O=C(NCCc1ccc(Cl)cc1)C1CCC(=O)N1C1CCCC1` (stereo not drawn)?
L3MBTL1 block: inactive; JMJD2A Tudor: inactive; BAZ2B block: inactive; HP1b chromo inh: inactive; G9a inh: 45µM

How did CCOc1ccccc1NC(=O)C(Cc1ccccc1)NS(=O)(=O)c1ccc(Br)s1 (stereo not drawn) do in these assays?
JMJD2A Tudor: inactive; BAZ2B block: inactive; HP1b chromo inh: inactive; G9a inh: inactive
